# Assay outcomes (PubChem BioAssay)
# A selection: hits, their analogues and other compounds. The true share with any hit is near 12%.
# PLK1 PBD block = blocks phosphopeptide binding to human PLK1 polo-box domain; Potency, µM, for inactives: max response, negative = inhibition, hits mostly inhibitors; 2.8% of 360,000 active; Plk1 PBD binding of FITC phosphopeptide, fluorescence polarization; P53350; note: potency is the fitted concentration of half-maximal effect; series mostly up to about 57 µM; % is set by controls: 0 for no effect and ±100 for the full control effect; nearly all actives have a fitted effect of over 65% in size
# G9a block = inhibitors of human histone lysine methyltransferase G9a | Potency, µM (titrated, usually from 102 µM), inactives show at the highest dose activity, negative = inhibition, usual class: inhibitors | 8.8% of 350,000 active | AID 504332 | G9a H3K9 monomethylation, AlphaScreen, 2 h | Q96KQ7; note: potency is the fitted concentration of half-maximal effect; % is set by controls: 0 for no effect and ±100 for the full control effect; nearly all actives have a fitted effect of over 75% in size
#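 Compounds were preincubated with 20 nM G9a for 15 min, after which biotinylated H3K9 peptide (500 nM) and SAM (20 uM) started a 2 h room-temperature reaction. Monomethylated product was quantified by antibody-based AlphaScreen chemiluminescence.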
# PI5P4Ka inh = PI5P4K alpha (human) kinase inhibition. PI5P4Kalpha enzyme, ADP-Glo luminescence, 60 min; stronger effect = lower value. P48426. 1.2% of 330,000 active. max response, %; active = max response of -50% or lower; inconclusive = between -30% and -50%; inactive = -30% or higher; note: value at the top dose of about 77 µM; % is set by controls: 0 for no effect and ±100 for the full control effect
# Target sequence (P48426 whole entry, looked up): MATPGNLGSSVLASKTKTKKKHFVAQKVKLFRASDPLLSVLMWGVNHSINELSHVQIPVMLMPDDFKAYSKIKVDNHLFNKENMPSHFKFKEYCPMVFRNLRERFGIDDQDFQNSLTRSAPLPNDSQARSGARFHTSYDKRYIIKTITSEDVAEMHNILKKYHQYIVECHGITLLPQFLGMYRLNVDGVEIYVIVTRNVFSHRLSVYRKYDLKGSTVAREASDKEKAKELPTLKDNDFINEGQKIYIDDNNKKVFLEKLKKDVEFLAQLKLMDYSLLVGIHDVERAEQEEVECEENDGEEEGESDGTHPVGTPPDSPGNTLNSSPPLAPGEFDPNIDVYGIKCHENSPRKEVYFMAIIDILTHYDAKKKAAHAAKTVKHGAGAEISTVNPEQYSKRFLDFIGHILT
#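 Single end-point luminescence (ADP-Glo) quantified ADP from PI5P4Kalpha turnover; ATP 5 microM final, 1 h at RT, 0.1% CHAPS and 0.28 mM EGTA in HEPES pH 7.4.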
# HP1b chromo inh = HP1-beta chromodomain-methylated histone interaction inhibition; 0.56% of 390,000 active; P83916; Potency, µM (doses to about 114 µM), inactives show at the highest dose activity change, negative = inhibition, usual class: inhibitors; AlphaScreen HP1-beta / biotin-H3K9me3 peptide binding; note: potency is the fitted concentration of half-maximal effect; nearly all actives have a fitted effect of over 70% in size
#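 AlphaScreen: HP1-beta (50 nM) preformed 30 min with biotin-H3(1-18)K9me3 peptide (50 nM) in PBS pH 7.4, 0.01% Tween-20. Compound added for 30 min at RT, then streptavidin donor/nickel chelate acceptor beads (10 ug/mL) for 30 min.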
# BAZ2B block = BAZ2B (human) inhibition | AlphaScreen BAZ2B-H3K14Ac peptide displacement | Potency, µM (doses to about 114 µM), for inactives: at the top dose activity change, negative = inhibition, most hits filed as inhibitors | 4.4% of 360,000 active | AID 504333; note: potency is the fitted concentration of half-maximal effect; % is set by controls: 0 for no effect and ±100 for the full control effect; nearly all actives have a fitted effect of over 60% in size
#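 BAZ2B 50 nM plus b-H3(5-23)K14Ac 50 nM, PBS pH 7.4/0.01% Tween-20, 30 min RT; compound added (max 110 uM), 30 min RT; streptavidin donor/Ni-chelate acceptor beads 10 ug/mL final, 20 min dark; AlphaScreen read.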
# JMJD2A Tudor inh = JMJD2A Tudor domain (human) inhibition; O75164; AlphaScreen JMJD2A-Tudor / H3K4me3 peptide binding; Potency, µM (highest dose often 114 µM), for the others: at the top dose activity change, negative = inhibition, hits mostly inhibitors; 4.4% of 390,000 active; note: potency is the fitted concentration of half-maximal effect; % is set by controls: 0 for no effect and ±100 for the full control effect; nearly all actives have a fitted effect of over 50% in size
# * marks the source's active call; other numbers are inactive results; ? = inconclusive; nt = no result shown; [ ] = dose if it differs, or a comment. Unless noted, calls come from the whole dose curve; as a rule, active = well fitted curve in the direction sought with a large enough effect; inconclusive = small, poorly fitted or top-dose-only effect, or another doubt; inactive = no such curve, though single readings can be large; an effect the other way counts as inactive or inconclusive.
SMILES,PLK1 PBD block,G9a block,PI5P4Ka inh,HP1b chromo inh,BAZ2B block,JMJD2A Tudor inh
Brc1ccc(CN2CCCCCC2)cc1,-5%,nt,-15,?,nt,28µM*
Cc1c(C(=O)NCc2cccc(C(F)(F)F)c2)sc(=O)n1Cc1ccccc1F,7%,nt,3,nt,nt,nt
COc1cccc(-c2sc3ccccc3c2-c2ccc(OCCN(C)C)cc2)c1,3%,nt,25,?,nt,45µM*
Cc1oc(-c2ccc(C(=O)NCc3ccc(N(C)C)cc3)cc2)nc1COc1ccccc1,nt,-12%[59 µM],nt,4%,-6%,-22%
O=C(c1ccc(Br)o1)N1CCN(c2ccc(F)cc2)CC1,-5%,-8%[59 µM],5,2%,-32%,-17%
COCCCNC(=O)c1oc2ccc(S(=O)(=O)N3CCOCC3)cc2c1C,?,4%[59 µM],2,-8%,1%,89µM*
CSc1ccc(/C=C2\C(=N)N3N=C(CC(=O)N4CCOCC4)SC3=NC2=O)cc1,?,-17%,0,15%,-15%,-12%
N#CC1=C(N)Oc2cc(O)ccc2C1c1cccs1 (stereo not drawn),0%,56µM*,-19,28%,-3%,-3%
COc1ccc(CN(CCCN)c2ccc(Br)cn2)cc1,nt,nt,nt,-1%,nt,-25%
Cc1ccc(S(=O)(=O)N(C)C)cc1NC(=O)c1cc(-c2ccco2)nc2ccccc12,-14%,40µM*,-56*,7%,?,?
Cc1ccc(-c2nn(-c3ccccc3)cc2C2CC(c3cccs3)=NN2C(=O)CCCC(=O)O)cc1 (stereo not drawn),-18%,?,nt,48%,79µM*,71µM*
CCO/C=C1/C(=O)N(C(C)=O)c2ccccc21,-11%,10µM*,nt,54%,-15%,-13%
CCOC(=O)c1c(C)[nH]c(N=Nc2ccccc2Cl)c1C,0%,-119%[59 µM],7,?,8.9µM*,16µM*
CC(=O)c1ccc(N2Cc3ccccc3/C2=N\C(=O)Nc2ccccc2)cc1,-8%,9%,-4,22%,11%,-17%
Cc1ccc2nc(N3C(=O)C(O)=C(C(=O)c4ccco4)C3c3ccc(C)o3)sc2c1 (stereo not drawn),13µM*,40µM*,-52*,-8%[57 µM],50µM*,10µM*
COc1ccc2nc(-c3ccccn3)[nH]c2c1,0%,35µM*,-4,45%,?,-13%
COc1cccc(C(=O)/C=C/Nc2ccc(S(=O)(=O)Nc3ccc(C(C)=O)cc3)cc2)c1,-10%,50µM*,3,-18%,-3%,-14%
O=C(COC(=O)c1ccc2c(c1Cl)C(=O)c1ccccc1C2=O)NC1CC1,-8%,?,-22,-3%,?,?
Cc1cc2c(cc1S(=O)(=O)Nc1cccc(C#N)c1)OCC(=O)N2,nt,-40%[59 µM],nt,23%[57 µM],4%,-10%
O=C(/C=C/c1ccc2ccccc2n1)c1cc(Br)ccc1O,?,10µM*,-4,0%,56µM*,?
CCOc1cc(/C=C(\C#N)c2[nH]nc(N)c2C#N)ccc1O,5%,?,-65*,22%,-34%,-33%
CN(Cc1ccccc1)C(c1ccnc2ccccc12)c1nnnn1-c1ccc2c(c1)OCCO2 (stereo not drawn),-10%,nt,-5,nt,nt,nt
CCOC(=O)c1cc(CNC(=O)c2c(C)oc3c2CCCC3)c(C)o1,-21%,50µM*,8,-9%,?,-30%
COc1cccc(-n2c(-c3ccc4[nH]c(C)c(C)c4c3)n[nH]c2=S)c1,-7%,nt,-10,-6%,?,?
CCCCn1nnnc1C(c1ccccc1)N1CCN(c2c(Cl)cncc2Cl)CC1 (stereo not drawn),-5%,nt,-2,nt,nt,nt
CCN(C(=O)Cc1c(C(=O)O)c(C)cn1C)c1cccc(Cl)c1,nt,3%[59 µM],nt,19%,-4%,-1%
FC(F)c1nc2ccccc2[nH]1,-12%,nt,-4,23%,40µM*,-8%
COC(=O)c1ccc(/C=N/NS(=O)(=O)c2cc(C)ccc2C)cc1,-24%,2.5µM*,-4,48%,-21%,-1%
O=C1OC(c2ccccc2)(c2ccccc2)c2ccccc21,-3%,nt,2,40%[57 µM],nt,50%
